A549 tox – kills or reduces viability of A549 cells in Nrf2 counter-screen. A549 ARE-Fluc cells, CellTiter-Fluor viability, 18-24 h. Potency, µM (series often up to 46 µM), without a hit: at the highest dose activity change, negative = cytotoxicity, usual class: inhibitors. hit rate 0.16% among 390,000. AID 504648; further: on the % scale 0 is the no-effect control and ±100 the full control effect
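Cytotoxicity counterscreen: CellTiter-Fluor fluorescence was measured in A549 ARE_Fluc cells after 18-24 h of compound exposure in a concentration series. The subsequent BugLite luminescent read reports ARE-luciferase activity.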
HepG2 tox – counter-screen for TGF-b inhibitors: cytotoxicity in HepG2 cells | HepG2 CAGA-GFP viability, ATP luminescence, 18 h | Potency, µM (doses to about 46.1 µM), for the others: at the top dose activity change, negative = cytotoxicity, most hits filed as cytotoxic | hit rate 0.76% among 410,000 | AID 588856
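HepG2 CAGA-GFP cells (1000/well, DMEM with 1% FBS) received compound, then TGF-beta at 500 pg/mL final, and were incubated 18 hours at 37 degrees C. Viability was read by CellTiter-Glo luminescence. Media-only wells were set as complete cell-killing and DMSO as no toxicity.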
Nrf2 activator – activators of Nrf2 (ARE) signaling | AID 624171 | hit rate 0.31% among 410,000 | Potency, µM (doses to about 46.1 µM), without a hit: top-dose activation, most hits filed as activators | AREc32 ARE-luciferase reporter (MCF7-derived line), luminescence, 24 h; further: % of control where 0% means no effect; nearly all actives have a fitted effect of over 65% in size
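AREc32_Fluc, 1000 cells/well, OPTI-MEM + 5% FBS, o/n 37 deg C 5% CO2; 23 nL cpd by pin tool, 24 hr; Steady-Glo 30 min RT, luminescence.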
TGFb inhibitor – TGF-b pathway inhibition; HepG2 CAGA-GFP TGF-b/SMAD3 reporter, GFP fluorescence, 18 h; TGF-beta stimulated, 500 pg/mL final; Potency, µM (titrated, usually from 46.1 µM), inactives show top-dose activity, negative = inhibition, usual class: inhibitors; hit rate 1.2% among 410,000; AID 588855; further: on the % scale 0 is the no-effect control and ±100 the full control effect; nearly all actives have a fitted effect of over 65% in size
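HEPG2 CAGA-GFP cells (1000/well, DMEM with 1% FBS) were pre-incubated 2 h at 37 degrees C, given compound by pin tool, then stimulated with TGF-beta at 500 pg/mL final for 18 h before per-cell GFP fluorescence imaging.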
Nrf2 inh – blocks Nrf2 signaling; A549 ARE-Fluc reporter, luciferase luminescence, 18-24 h; Potency, µM (highest dose often 46 µM), inactives show at the top dose activity change, negative = inhibition, hits mostly inhibitors; hit rate 2.1% among 360,000; AID 504444; further: on the % scale 0 is the no-effect control and ±100 the full control effect; nearly all actives have a fitted effect of over 60% in size
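In this cell-based qHTS, ARE-driven firefly luciferase in A549 cells reports Nrf2 activity; the luminescent signal after BugLite lysis is the measured value, with a prior CellTiter-Fluor read for cell health.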
An asterisk follows results filed as active; ? = inconclusive; nt = not tested or not shown; ! = not confirmed by another sample. This is a sample that favours compounds with a hit; in the whole collection about 3.6% have one here. The call rests on the fitted dose curve; in most records, active means well fitted curve in the direction sought with a large enough effect; inconclusive means small, poorly fitted or top-dose-only effect, or another doubt; inactive means no such curve, though single readings can be large; an effect the other way counts as inactive or inconclusive. Potency means the concentration at half of the fitted maximal effect.

SMILES	A549 tox	HepG2 tox	Nrf2 activator	TGFb inhibitor	Nrf2 inh
Cc1ccc(-c2nc(-c3ccccn3)no2)cc1[N+](=O)[O-]	0%	-54%	6%	-37%	?
CCOc1ccc(S(=O)(=O)Nc2ccc(F)cc2)c(C)c1C	-27%	-73%	3%	-8%	18µM*
O=S1(=O)NC[C@]23C[C@H](c4ccc(F)cc4)[C@@H](C[C@@H]21)O3	-5%	7%	-1%	-4%	-11%
C/C(=N\NC(=O)c1nnn(-c2nonc2N)c1CN(C)c1ccccc1)c1ccccc1O	-18%	-22%	-1%	?	8.2µM*
Cn1c(CSCc2ccc(F)cc2)nnc1SCC(=O)N1CCN(c2ccccc2)CC1	-6%	-18%	0%	-10%	13µM*
CCC(C(=O)OCC(=O)Nc1c(C)nn(-c2ccccc2)c1C)c1ccccc1 (configuration not stated)	2%	-10%	0%	-5%	4%
Nc1cc(=O)[nH]c(SCC(=O)Nc2ccccc2-c2ccccc2)n1	-4%	-15%	0%	9%	29%
CC(C)(C)OC(=O)C[C@@H]1C/C=C\C[C@@H](CC(=O)N[C@H](CO)Cc2ccccc2)C(=O)N2CCC[C@@H]2COC1=O	3%	0%	0%	12%	0%
CC(=O)N1CCc2cc(S(=O)(=O)Nc3ccc(C)c(C)c3)ccc21	-5%	nt	nt	nt	15µM*
CN(C)c1cc(Nc2ccc(O)cc2)c([N+](=O)[O-])c2nonc12	-16%	-1%	1%	6%	-15%
CCN(CC)S(=O)(=O)c1ccc(C(=O)Nc2ccc(Cc3ccncc3)cc2)cc1	0%	-9%	1%	-7%	21µM*
Cc1ccc(/C=C/C(=O)N2CCc3ccccc32)o1	0%	-11%	11µM*	-19%	?
Oc1ccc(Br)cc1C1C=C(c2ccc3c(c2)OCO3)NC(c2ccc(F)c(Br)c2)N1 (configuration not stated)	-17%	-96%	nt	7.9µM*	?
Cc1nc2cc(-c3cccc(F)c3)nn2c(N2CCN(C(=O)c3ccco3)CC2)c1C	-1%	0%	13µM*	-6%	14%
CCN(C(=O)/C=C/c1ccc2c(c1)OCO2)c1ccccc1	13%	8%	6%	?	?
CN(Cc1ccc(OC(F)F)cc1)C(=O)c1ccc(S(=O)(=O)N(C)c2ccccc2)cc1	-6%	-31%	1%	?	?
O=C(COC(=O)c1cccs1)Nc1ccccc1[N+](=O)[O-]	6%	-27%	11µM*	-10%	4%
COc1cc(NC(=O)NNC(=O)c2cc3occc3n2C)cc(OC)c1OC	-2%	6%	0%	3%	11%
C(=N/n1c2ccccc2c2ccccc21)/c1ccco1	12%	7%	3.2µM*	?	nt
Cc1ccc(S(=O)(=O)c2c(C)nn(C(C)(C)C)c2OC(=O)C2CCCC2)cc1	-20%	-19%	0%	?	21µM*
O=C(CCl)Nc1cccc(-c2cnc3ccccc3n2)c1	-22%	11µM*	?	7.1µM*	-17%
CC(=O)Nc1ccc(C(=O)N2CCCc3ccccc32)cc1	2%	0%	-1%	5%	-8%
O=c1[nH]c2ccccc2nc1NCc1ccccc1	0%	0%	6%	7%	2%
CC(C)(C)c1ccccc1OCC(=O)Nc1ccccc1C(=O)NCc1cccnc1	2%	-23%	3%	-19%	-7%
Cc1ccc(CNC(=O)CSCc2nc(-c3ccc(Cl)cc3)oc2C)cc1	-8%	0%	-1%	-21%	21µM*
SMILES	A549 tox	HepG2 tox	Nrf2 activator	TGFb inhibitor	Nrf2 inh
CC(=O)/C=C/n1c(=S)oc2ccccc21	?	16µM*	?	6.3µM*	?
COc1ccccc1NC(=O)Nc1nc(C(N)C2CCCCC2)cs1 (configuration not stated)	nt	11µM*	0%	?	nt
O=C(Nc1ccc(S(=O)(=O)N2CCCC2)cc1)c1ccc([N+](=O)[O-])o1	?	13µM*	?	?	?
COc1ccc(/C=N/OCC(=O)NC(c2ccccc2)c2ccccc2)cc1OC	0%	-21%	5%	?	5.8µM*
CCS(=O)(=O)N1CCc2cc(C(=O)N3CCN(c4cccc(C(F)(F)F)c4)CC3)ccc21	1%	-32%	-1%	11µM*	-16%
COC(=O)c1c(C)[nH]c(C(=O)CC#N)c1C	2%	-27%	3%	-8%	-8%
CN(C)c1cc[n+](CC(=O)Nc2cccc([N+](=O)[O-])c2)cc1	5%	-6%	-1%	2%	-15%
CCCNC(=O)CN(C1CCCCC1)S(C)(=O)=O	-5%	-5%	0%	13%	11%
Cc1onc(-c2ccccc2)c1C(=O)OCCOc1ccc([N+](=O)[O-])cc1[N+](=O)[O-]	-6%	-30%	2%	14µM*	?
Cc1ccc(Cn2cc(/C=N/Nc3ccc([N+](=O)[O-])cn3)c3ccccc32)cc1	-23%	-33%	9%	4.5µM*	?
CCOC(=O)c1nnn2c1nc(Nc1cccc(C(F)(F)F)c1)c1ccccc12	2%	6%	2%	5%	?
COCCN(C(=O)COC(=O)/C(=C/c1ccccc1)NC(C)=O)c1c(N)n(Cc2ccccc2)c(=O)[nH]c1=O	-6%	-30%	0%	5%	-9%
Cc1nn(Cc2ccc(Cl)cc2Cl)c(C)c1NC(=O)c1nn(C)cc1Cl	1%	-16%	0%	21%	nt
O=S(=O)(c1ccc(NCCOCCO)nc1)N1CCCCC1	0%	6%	0%	0%	7%
CN(C)c1ccc(C(=O)Nc2cccc(S(=O)(=O)N3CCCC3)c2)cc1	-9%	-19%	-1%	-20%	-25%
O=C(C=Cc1ccco1)c1ccc2ccccc2c1	-3%	-24%	7.9µM*	-30%	?
COC(=O)c1c(NC(=O)/C=C/C(=O)O)sc(C)c1-c1ccc(C)c(C)c1	-2%	-106%	18µM*	?	-6%
CCc1ccccc1N(CC(=O)N/N=C/c1ccc(OC(=O)OC)c(OC)c1)S(C)(=O)=O	-5%	0%	3%	23%	20%
O=C(CSc1nnc(COc2ccc(Cl)cc2)o1)OC1CCCCC1	-1%	2%	-1%	0%	0%
CC(C)(C)NS(=O)(=O)c1ccc(NC(=O)C(Sc2ccccc2)c2ccccc2)cc1 (configuration not stated)	?	-28%	0%	?	9.2µM*
